Assay outcomes deposited in PubChem BioAssay by several laboratories.
Beta cell apopt – inhibitors of cytokine-induced beta cell apoptosis, primary screen, luminescence | INS-1E cytokine-induced death, ATP luminescence, 48 h; percent of positive-control rescue, neutral wells zero | 0.8% of 300,000 active | protection from apoptosis, % (concentration not given with the values);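 active = Every replicate reaches about 75%, or at least half do and their mean reaches it too, limit read from the data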;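 note: 0% = cytokine-treated negative control wells and 100% = positive control rescue; higher means more ATP so stronger rescue from cytokine killing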
CSC inhib – cancer stem cell viability inhibitors, primary screen, luminescence; cancer stem cell-like cells viability; inhibition, % at 7.5 µM; 1.1% of 300,000 active; AID 2717, 2010; in the data active = inhibition above about 75%; tested in HMLE shEcad cells
Gli-Sufu block – Gli-Sufu pathway antagonists, primary screen, luciferase luminescence, Sufu-KO-LIGHT cells, uHTS; 0.74% of 340,000 active; Sufu-KO-LIGHT fibroblasts, Gli luciferase reporter luminescence; inhibition, % at 5 µM; AID 588413, 2011;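 active = inhibition above about 55%, limit read from the data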;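 note: 0% = DMSO-treated cells and 100% = wells with medium but no cells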
697 NFkB inh – inhibitors of PMA/ionomycin-induced NF-kB reporter, 697 cells, primary screen, B-cell NF-kB inhibitor project, cell-based, luminescence, uHTS. 697 B-cell NF-kB luciferase reporter, 16 h. inhibition, % at 4 µM. 0.33% of 330,000 active. AID 435022, 2010; in the data active = inhibition above about 35%
Mdm2 MdmX PPI – inhibitors of human Mdm2-MdmX association, primary screen, cell-based, luminescence, split luciferase, SaOS-2, uHTS; Protein Mdm4 (Homo sapiens) + E3 ubiquitin-protein ligase Mdm2 (Homo sapiens), …; SaOS-2 split-luciferase Mdm2/MdmX complementation; inhibition, % at 8 µM; 3% of 330,000 active; AID 485346, 2010;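 active = inhibition of at least 50% at 8 µM in the primary screen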
Target sequence (O15151 whole entry, looked up): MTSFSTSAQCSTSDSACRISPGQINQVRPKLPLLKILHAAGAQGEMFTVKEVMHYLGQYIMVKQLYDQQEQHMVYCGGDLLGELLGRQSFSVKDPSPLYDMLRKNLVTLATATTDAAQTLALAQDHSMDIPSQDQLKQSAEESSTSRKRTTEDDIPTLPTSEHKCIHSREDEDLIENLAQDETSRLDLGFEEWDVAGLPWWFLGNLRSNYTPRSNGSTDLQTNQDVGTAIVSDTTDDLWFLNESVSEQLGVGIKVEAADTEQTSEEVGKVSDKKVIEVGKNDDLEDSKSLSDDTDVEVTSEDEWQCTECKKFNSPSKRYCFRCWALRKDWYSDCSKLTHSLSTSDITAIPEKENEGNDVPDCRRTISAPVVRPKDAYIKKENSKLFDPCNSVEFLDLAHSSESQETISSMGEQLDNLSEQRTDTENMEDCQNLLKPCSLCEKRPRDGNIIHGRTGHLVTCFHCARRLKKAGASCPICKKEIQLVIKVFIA
Target sequence (Q00987 whole entry, looked up): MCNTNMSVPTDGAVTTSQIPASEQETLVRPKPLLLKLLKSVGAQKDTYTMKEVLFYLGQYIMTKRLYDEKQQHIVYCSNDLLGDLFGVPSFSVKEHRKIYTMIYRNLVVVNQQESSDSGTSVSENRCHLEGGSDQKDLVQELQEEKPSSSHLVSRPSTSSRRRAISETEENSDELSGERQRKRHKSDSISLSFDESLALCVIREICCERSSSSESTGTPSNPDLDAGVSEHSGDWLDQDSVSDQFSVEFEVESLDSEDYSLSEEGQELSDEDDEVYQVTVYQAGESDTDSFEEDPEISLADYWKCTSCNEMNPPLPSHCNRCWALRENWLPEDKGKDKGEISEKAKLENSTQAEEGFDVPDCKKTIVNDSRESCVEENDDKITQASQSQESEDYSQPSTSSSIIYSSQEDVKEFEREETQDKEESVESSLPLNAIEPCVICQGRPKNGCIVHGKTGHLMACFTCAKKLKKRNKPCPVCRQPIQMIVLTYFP
Jurkat NFkB inh – inhibitors of induced NF-kB luciferase reporter, primary screen, TCR NF-kB activation inhibitor project, cell-based, luminescence, uHTS. Jurkat, PMA/ionomycin-induced NF-kB luciferase reporter. 0.53% of 330,000 active. inhibition, % at 4 µM; in the data active = inhibition above about 50%
Jurkat NFkB conf – PMA/ionomycin-induced NF-kB reporter inhibitors, Jurkat retest, confirmation, T-cell NF-kB inhibitor project, cell-based, luminescence, single concentration; shares compounds with Jurkat NFkB inh; Jurkat NF-kB luciferase, 16 h; inhibition, % at 4 µM; 27% of 2,700 active;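 active = inhibition reaching about 45% at 4 µM in either replicate, limit read from the data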;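 note: plate controls were PMA/ionomycin stimulated DMSO wells for no effect and unstimulated DMSO wells for full effect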
* hit, by the source's call; / = no result shown. Only some compounds are listed: those with a hit (about 4.5% of all), similar ones and a draw of the others.

SMILES | Beta cell apopt | CSC inhib | Gli-Sufu block | 697 NFkB inh | Mdm2 MdmX PPI | Jurkat NFkB inh | Jurkat NFkB conf
COc1ccc(S(=O)(=O)N2N=C(C)Oc3ccccc3C2=O)cc1 | 3 | 54 | -3 | -28 | 48 | 53* | 44
Cc1noc(C)c1COc1ccc(C(=O)NNC(=O)c2ccccc2F)cc1 | 5 | 48 | -15 | -50 | 29 | 56* | 45
COCc1cc(=O)[nH]c(Nc2nc3ccccc3o2)n1 | 53 | 30 | 20 | -44 | 20 | -31 | /
C[C@@H](NC(=O)c1[nH]cnc1C(=O)Nc1ccccc1)c1ccccc1 | 0 | 18 | -5 | -16 | 38 | 9 | /
c1ccc2oc(-c3csc(N4CCOCC4)n3)cc2c1 | 0 | -15 | -101 | -216 | -121 | -221 | -23
CCOC(=O)N1CCN(C(=O)C2CCCN(Cc3nc(-c4ccc(Cl)cc4)oc3C)C2)CC1 (centres undefined) | 16 | 1 | 9 | -12 | 23 | 59* | 55*
O=C(Nc1ccccc1)N1CCC(c2nc(-c3ccc(S(=O)(=O)N4CCOCC4)cc3)no2)CC1 | 14 | 7 | 5 | -82 | 40 | 53* | 19
COc1ccc(N=Nc2cc(C)ccc2O)cc1 | -9 | 12 | -75 | -170 | -186 | -159 | -134
CC(C)C(NC(=O)C1CC(=O)N(Cc2ccccc2)C1)c1nc2ccccc2[nH]1 (centres undefined) | -5 | -9 | 1 | 1 | 16 | -3 | /
O=C(c1cccc(C(F)(F)F)c1)N1CCN(CCc2ccccc2)CC1 | 0 | 19 | 9 | 4 | 1 | -6 | /
O=C(Nc1cccnc1)c1ccc(COc2cc(Cl)ccc2Cl)o1 | -4 | 72 | 23 | -1 | 0 | 57* | 8
CC(=O)c1nnn(-c2nc(N)nc(N(c3ccccc3)c3ccccc3)n2)c1C | 3 | -3 | 16 | -8 | 10 | -13 | /
COc1cc(C(=O)N/N=C(\C)c2ccc3c(c2)OCO3)cc(OC)c1OC | -1 | 53 | 6 | -26 | 50 | 52* | 2
CCOc1ccccc1-n1c(SC(C)C(=O)NCC2CCCO2)nc2ccccc2c1=O (centres undefined) | -2 | / | 15 | 22 | 7 | 4 | /
CC1=C(C(=O)Nc2ccccc2F)C(c2ccsc2)C2=C(CC(C)(C)CC2=O)N1 (centres undefined) | 1 | 48 | -6 | 13 | 46 | -7 | /
COc1ccccc1CN(Cc1nc2ccccc2c(=O)[nH]1)C(=O)Nc1ccc(C)cc1 | -2 | -22 | -6 | -23 | 18 | -6 | /
Cc1ccc(O)c(NC(=O)Cc2ccc3ccccc3c2)c1 | -1 | 1 | 28 | -23 | 5 | 74* | 37
COC(=O)Nc1nc2ccc(-c3n[nH]c(=O)c4ccccc34)cc2[nH]1 | -4 | 104* | -8 | -82 | 12 | 71* | 9
Cc1[nH]c2ccccc2c1/C=N/NC(=O)CCC(=O)NCc1ccccc1 | -2 | 4 | 3 | 16 | -14 | 2 | /
COc1ccc(-c2cc(C)no2)cc1S(=O)(=O)N(C)c1ccc(C)c(C)c1 | 1 | 23 | 12 | -32 | 15 | 2 | /
O=S(=O)(Nc1nc2ccccc2nc1NCc1ccco1)c1ccc(Cl)cc1 | 4 | / | -19 | -14 | 24 | 0 | /
COc1cc(OC)cc(C(=O)O/N=C(\N)c2ccncc2)c1 | 6 | 14 | -19 | -20 | 14 | -9 | /
N/C(=N\OC(=O)c1cccc2ccccc12)c1cccnc1 | 1 | -7 | -34 | -57 | 48 | -51 | /
Cc1cc(C)c(OCC(O)CN2CCN(C(=O)c3ccccc3)CC2)c(C)c1 (centres undefined) | -2 | -8 | 7 | 15 | 18 | 10 | /
O=C(c1ccc(NC2=NC3CS(=O)(=O)CC3S2)cc1)N(CCO)Cc1ccccc1 (centres undefined) | -5 | -2 | 5 | 10 | 8 | -3 | /
NNC(=O)COc1ccccc1F | -3 | -1 | -1 | -1 | 6 | 96* | 2
CCCCOc1ccc(C(=O)NCC(=O)NC2CCC(C)CC2)cc1 (centres undefined) | 0 | 1 | -7 | 6 | 11 | 4 | /
O=C(O)C1CCCC2CN3CCc4c([nH]c5ccccc45)C3C(O)C21 (centres undefined) | 0 | -10 | 0 | -5 | 10 | 4 | /
